Many of the other results were omitted from the sample, so the strongest signals are more common in it than they were.
How the values were obtained:
Assay in all cases: glycan array binding signal (z-score within array); higher = stronger binding
Details in all cases: glycan notation: IUPAC condensed, linker removed
[1] = molecular target: Fuc(a1-2)Gal(b1-3)[Fuc(a1-4)]GlcNAc(b1-3)[Fuc(a1-3)[Gal(b1-4)]GlcNAc(b1-6)]Gal(b1-4)Glc
Outline: (§1)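 Columns mapping to the same glycan were averaged after glycan names were converted to IUPAC-condensed notation. The data come from 3228 arrays in the Consortium for Functional Glycomics database, limited to those with an available protein sequence. Binding is reported as a within-array Z-score averaged across arrays of one protein sequence and across linkers.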

[2] = molecular target: Fuc(a1-2)Gal(b1-4)GlcNAc(b1-2)[Fuc(a1-2)Gal(b1-4)GlcNAc(b1-4)]Man(a1-3)[Fuc(a1-2)Gal(b1-4)GlcNAc(b1-2)Man(a1-6)]Man(b1-4)GlcNAc(b1-4)GlcNAc
Outline: as §1

[3] = molecular target: Fuc(a1-2)Gal(b1-4)GlcNAc(b1-3)GalNAc
Outline: as §1

[4] = molecular target: Fuc(a1-2)Gal(b1-4)[Fuc(a1-3)]GlcNAc(b1-3)GalNAc
Outline: as §1

[5] = molecular target: Fuc(a1-2)Gal6S(b1-3)GlcNAc
Outline: as §1

[6] = molecular target: Fuc(a1-2)[Gal(a1-3)]Gal(b1-3)GlcNAc(b1-6)GalNAc
Outline: as §1

[7] = molecular target: Fuc(a1-2)[Gal(a1-3)]Gal(b1-4)GlcNAc(b1-3)GalNAc
Outline: as §1

[8] = molecular target: Fuc(a1-2)[GalNAc(a1-3)]Gal(b1-3)GlcNAc(b1-6)GalNAc
Outline: as §1

[9] = molecular target: Fuc(a1-2)[GalNAc(a1-3)]Gal(b1-4)[Fuc(a1-3)]GlcNAc(b1-3)GalNAc
Outline: as §1

Fuc(a1-3)GlcNAc = molecular target: Fuc(a1-3)GlcNAc
Outline: as §1

[10] = molecular target: Fuc(a1-3)[Gal(b1-4)]GlcNAc(b1-3)Gal(b1-4)[Fuc(a1-3)]GlcNAc
Outline: as §1

[11] = molecular target: Fuc(a1-3)[Gal(b1-4)]GlcNAc(b1-6)GalNAc
Outline: as §1

[12] = molecular target: Fuc(a1-3)[Gal(b1-4)]GlcNAc6S
Outline: as §1

[13] = molecular target: Gal(a1-3)Gal(b1-3)GlcNAc(b1-2)Man(a1-3)[Gal(a1-3)Gal(b1-3)GlcNAc(b1-2)Man(a1-6)]Man(b1-4)GlcNAc(b1-4)GlcNAc
Outline: as §1

[14] = molecular target: Gal(a1-3)Gal(b1-4)GlcNAc(b1-3)GalNAc
Outline: as §1

[15] = molecular target: Gal(a1-3)[Gal(a1-4)]Gal(b1-4)GlcNAc
Outline: as §1

Gal(b1-2)Gal = molecular target: Gal(b1-2)Gal
Outline: as §1

Gal(b1-3)Gal = molecular target: Gal(b1-3)Gal
Outline: as §1

Gal(b1-3)Gal(b1-4)GlcNAc = molecular target: Gal(b1-3)Gal(b1-4)GlcNAc
Outline: as §1

Gal(b1-3)GalNAc = molecular target: Gal(b1-3)GalNAc
Outline: as §1

Gal(b1-3)GalNAc(b1-3)Gal = molecular target: Gal(b1-3)GalNAc(b1-3)Gal
Outline: as §1

[16] = molecular target: Gal(b1-3)GalNAc(b1-4)Gal(b1-4)Glc
Outline: as §1

[17] = molecular target: Gal(b1-3)GalNAc(b1-4)[Neu5Ac(a2-3)]Gal(b1-4)Glc
Outline: as §1

[18] = molecular target: Gal(b1-3)[Neu5Ac(a2-6)]GalNAc
Outline: as §1

[19] = molecular target: Gal(b1-4)GlcNAc(b1-2)Man(a1-3)[Man(a1-6)]Man(b1-4)GlcNAc(b1-4)GlcNAc
Outline: as §1

[20] = molecular target: Gal(b1-4)GlcNAc(b1-2)[Gal(b1-4)GlcNAc(b1-6)]Man(a1-6)[GlcNAc(b1-4)][Gal(b1-4)GlcNAc(b1-2)Man(a1-3)]Man(b1-4)GlcNAc(b1-4)GlcNAc
Outline: as §1

[21] = molecular target: Gal(b1-4)GlcNAc(b1-3)Gal(b1-4)GlcNAc(b1-3)Gal(b1-4)GlcNAc(b1-3)Gal(b1-4)GlcNAc(b1-2)Man(a1-3)[Gal(b1-4)GlcNAc(b1-3)Gal(b1-4)GlcNAc(b1-3)Gal(b1-4)GlcNAc(b1-3)Gal(b1-4)GlcNAc(b1-2)Man(a1-6)]Man(b1-4)GlcNAc(b1-4)GlcNAc
Outline: as §1

[22] = molecular target: Gal(b1-4)GlcNAc(b1-3)Gal(b1-4)GlcNAc(b1-3)Gal(b1-4)GlcNAc(b1-3)Gal(b1-4)GlcNAc(b1-3)Gal(b1-4)GlcNAc(b1-2)Man(a1-3)[Gal(b1-4)GlcNAc(b1-3)Gal(b1-4)GlcNAc(b1-3)Gal(b1-4)GlcNAc(b1-3)Gal(b1-4)GlcNAc(b1-3)Gal(b1-4)GlcNAc(b1-2)Man(a1-6)]Man(b1-4)GlcNAc(b1-4)[Fuc(a1-6)]GlcNAc
Outline: as §1

[23] = molecular target: Gal(b1-4)GlcNAc(b1-3)GalNAc
Outline: as §1

Gal3S(b1-4)GlcNAc = molecular target: Gal3S(b1-4)GlcNAc
Outline: as §1

Gal6S(b1-4)GlcNAc = molecular target: Gal6S(b1-4)GlcNAc
Outline: as §1

GalNAc(b1-4)GlcNAc = molecular target: GalNAc(b1-4)GlcNAc
Outline: as §1

[24] = molecular target: GalNAc(b1-4)GlcNAc(b1-2)Man
Outline: as §1

[25] = molecular target: Glc(a1-6)Glc(a1-6)Glc(a1-6)Glc
Outline: as §1

GlcA(b1-3)GlcNAc = molecular target: GlcA(b1-3)GlcNAc
Outline: as §1

[26] = molecular target: GlcNAc(b1-2)[GlcNAc(b1-4)]Man(a1-3)[GlcNAc(b1-4)][GlcNAc(b1-2)Man(a1-6)]Man(b1-4)GlcNAc(b1-4)GlcNAc
Outline: as §1

[27] = molecular target: GlcNAc(b1-2)[GlcNAc(b1-4)]Man(a1-3)[GlcNAc(b1-4)][GlcNAc(b1-2)[GlcNAc(b1-6)]Man(a1-6)]Man(b1-4)GlcNAc(b1-4)GlcNAc
Outline: as §1

[28] = molecular target: Kdn(a2-3)Gal(b1-4)[Fuc(a1-3)]GlcNAc
Outline: as §1

[29] = molecular target: Man(a1-2)Man(a1-2)Man(a1-3)Man
Outline: as §1

[30] = molecular target: Neu5Ac(a2-3)Gal(b1-3)[Fuc(a1-4)]GlcNAc(b1-3)Gal(b1-4)[Fuc(a1-3)]GlcNAc
Outline: as §1

[31] = molecular target: Neu5Ac(a2-3)Gal(b1-4)GlcNAc(b1-3)GalNAc
Outline: as §1

[32] = molecular target: Neu5Ac(a2-3)Gal(b1-4)[Fuc(a1-3)]GlcNAc(b1-6)[Gal(b1-3)]GalNAc
Outline: as §1

[33] = molecular target: Neu5Ac(a2-3)Gal6S(b1-4)GlcNAc
Outline: as §1

[34] = molecular target: Neu5Ac(a2-6)Gal(b1-4)GlcNAc
Outline: as §1

[35] = molecular target: Neu5Ac(a2-6)Gal(b1-4)GlcNAc(b1-3)Gal(b1-4)GlcNAc(b1-3)Gal(b1-4)GlcNAc(b1-2)Man(a1-3)[Neu5Ac(a2-6)Gal(b1-4)GlcNAc(b1-3)Gal(b1-4)GlcNAc(b1-3)Gal(b1-4)GlcNAc(b1-2)Man(a1-6)]GalNAc
Outline: as §1

[36] = molecular target: Neu5Ac(a2-6)Gal(b1-4)GlcNAc(b1-3)Gal(b1-4)GlcNAc(b1-3)[Neu5Ac(a2-6)Gal(b1-4)GlcNAc(b1-3)Gal(b1-4)GlcNAc(b1-6)]GalNAc
Outline: as §1

[37] = molecular target: Neu5Gc(a2-3)Gal(b1-3)GlcNAc
Outline: as §1

B1: CFEM-SCL (Saccharomyces cerevisiae), O13547 (protein)
chain: MRATTLLSSVVSLALLSKEVLATPPACLLACVAQVGKSSSTCDSLNQVTCYCEHENSAVKKCLDSICPNNDADAAYSAFKSSCSEQNASLGD
In the case of B1, the “glycan array binding signal (z-score)” value [1] is reported as -0.173, the “glycan array binding signal (z-score)” value [2] is reported as -0.213 and the “glycan array binding signal (z-score)” value [3] is reported as 3.91. The “glycan array binding signal (z-score)” value [4] was 3.09, the “glycan array binding signal (z-score)” value [5] was -0.235 and the “glycan array binding signal (z-score)” value [6] was -0.325. For the same binder, the “glycan array binding signal (z-score)” value [7] was -0.207, the “glycan array binding signal (z-score)” value [8] was -0.289 and the “glycan array binding signal (z-score)” value [9] was 2.67. The “glycan array binding signal (z-score)” value (Fuc(a1-3)GlcNAc) was -0.151, the “glycan array binding signal (z-score)” value [10] was -0.174 and the “glycan array binding signal (z-score)” value [11] was 2.59. The “glycan array binding signal (z-score)” value [12] was -0.014, the “glycan array binding signal (z-score)” value [13] was 0.636 and the “glycan array binding signal (z-score)” value [14] was -0.281. The “glycan array binding signal (z-score)” value [15] was -0.238, the “glycan array binding signal (z-score)” value (Gal(b1-2)Gal) was 0.077 and the “glycan array binding signal (z-score)” value (Gal(b1-3)Gal) was 4.26. The “glycan array binding signal (z-score)” value (Gal(b1-3)Gal(b1-4)GlcNAc) was 2.99, the “glycan array binding signal (z-score)” value (Gal(b1-3)GalNAc) was 3.86 and the “glycan array binding signal (z-score)” value (Gal(b1-3)GalNAc(b1-3)Gal) was 14.5. The “glycan array binding signal (z-score)” value [16] was 11.1, the “glycan array binding signal (z-score)” value [17] was 2.46 and the “glycan array binding signal (z-score)” value [18] was 3.63. For the same binder, the “glycan array binding signal (z-score)” value [19] was -0.238, the “glycan array binding signal (z-score)” value [20] was -0.19 and the “glycan array binding signal (z-score)” value [21] was -0.022. For the same binder, the “glycan array binding signal (z-score)” value [22] was -0.165, the “glycan array binding signal (z-score)” value [23] was -0.111 and the “glycan array binding signal (z-score)” value (Gal3S(b1-4)GlcNAc) was -0.261. For the same binder, the “glycan array binding signal (z-score)” value (Gal6S(b1-4)GlcNAc) was -0.027, the “glycan array binding signal (z-score)” value (GalNAc(b1-4)GlcNAc) was 0.047 and the “glycan array binding signal (z-score)” value [24] was -0.281. For the same binder, the “glycan array binding signal (z-score)” value [25] was -0.331, the “glycan array binding signal (z-score)” value (GlcA(b1-3)GlcNAc) was -0.277 and the “glycan array binding signal (z-score)” value [26] was -0.326. The “glycan array binding signal (z-score)” value [27] was -0.303, the “glycan array binding signal (z-score)” value [28] was -0.086 and the “glycan array binding signal (z-score)” value [29] was 0.113. For the same binder, the “glycan array binding signal (z-score)” value [30] was -0.234, the “glycan array binding signal (z-score)” value [31] was -0.277 and the “glycan array binding signal (z-score)” value [32] was 0.813. The “glycan array binding signal (z-score)” value [33] was -0.311, the “glycan array binding signal (z-score)” value [34] was -0.282 and the “glycan array binding signal (z-score)” value [35] was 1.21. The “glycan array binding signal (z-score)” value [36] was -0.146 and the “glycan array binding signal (z-score)” value [37] was -0.298.
